The values below come from article PMC7862700, “An all-to-all approach to the identification of sequence-specific readers for epigenetic DNA modifications on cytosine”.

Assay in all cases: DAPPL (digital affinity profiling via proximity ligation, sequencing); 10 mM Tris-HCl pH 7.5, 50 mM NaCl, 1 mM DTT, 4% glycerol, room temperature, 30 min; GST-TFs on glutathione beads, 16-mer random dsDNA library, 0.1% formaldehyde crosslink after washing; high values mean tight binding
One experiment deals with T1, FEV (Homo sapiens, UniProt Q99581 1-238).
T1 sequence: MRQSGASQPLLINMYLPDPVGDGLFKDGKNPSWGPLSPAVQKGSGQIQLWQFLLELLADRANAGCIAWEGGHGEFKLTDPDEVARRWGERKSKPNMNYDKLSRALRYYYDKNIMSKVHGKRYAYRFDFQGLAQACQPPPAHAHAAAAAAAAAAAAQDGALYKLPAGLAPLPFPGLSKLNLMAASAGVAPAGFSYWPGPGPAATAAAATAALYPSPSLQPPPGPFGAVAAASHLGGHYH
The note with it: protein: recombinant; tags: N-terminal GST; dsDNA, one strand shown. The procedure, abridged: (§1)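 Each value of binding signal is a hexamer's read frequency for a factor divided by the same hexamer's frequency in the tag-only sample. Barcoded, bead-captured GST fusions of human transcription factors made in yeast were pooled with that sample and incubated with 200 nmole of a random double-stranded 16-mer DNA library in Tris/NaCl/DTT/glycerol buffer at room temperature for 30 min. Washing, 0.1% formaldehyde crosslinking, proximity ligation, PCR and Illumina NextSeq500 sequencing followed.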

In the next experiment the target is ETV5 (Homo sapiens, UniProt P41161 1-510). Conditions: protein: recombinant; tags: N-terminal GST; dsDNA, one strand shown. The procedure, abridged:
as §1

A further experiment concerns the target HSF1 (Homo sapiens, UniProt Q00613 1-529). The note with it: protein: recombinant; tags: N-terminal GST; chain copies: 3; dsDNA, one strand shown. The procedure, abridged: as §1
Another experiment concerns the target T2, SPIC (Homo sapiens, UniProt Q8N5J4 1-248).
T2 sequence: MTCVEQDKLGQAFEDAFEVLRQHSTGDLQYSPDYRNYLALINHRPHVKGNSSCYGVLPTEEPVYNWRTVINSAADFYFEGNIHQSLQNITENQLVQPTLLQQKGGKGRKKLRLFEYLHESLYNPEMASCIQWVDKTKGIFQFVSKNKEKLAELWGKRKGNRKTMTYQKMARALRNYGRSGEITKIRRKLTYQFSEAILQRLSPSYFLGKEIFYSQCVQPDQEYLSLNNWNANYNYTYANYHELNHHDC
Conditions: protein: recombinant; tags: N-terminal GST; dsDNA, one strand shown. The procedure, abridged: as §1

Another experiment has as its target ELF4 (Homo sapiens, UniProt Q99607 1-663). The note with it: protein: recombinant; tags: N-terminal GST; dsDNA, one strand shown. In a few lines: as §1
In the next experiment the target is T3, ELK4 (Homo sapiens, UniProt P28324-2 1-405).
T3 sequence: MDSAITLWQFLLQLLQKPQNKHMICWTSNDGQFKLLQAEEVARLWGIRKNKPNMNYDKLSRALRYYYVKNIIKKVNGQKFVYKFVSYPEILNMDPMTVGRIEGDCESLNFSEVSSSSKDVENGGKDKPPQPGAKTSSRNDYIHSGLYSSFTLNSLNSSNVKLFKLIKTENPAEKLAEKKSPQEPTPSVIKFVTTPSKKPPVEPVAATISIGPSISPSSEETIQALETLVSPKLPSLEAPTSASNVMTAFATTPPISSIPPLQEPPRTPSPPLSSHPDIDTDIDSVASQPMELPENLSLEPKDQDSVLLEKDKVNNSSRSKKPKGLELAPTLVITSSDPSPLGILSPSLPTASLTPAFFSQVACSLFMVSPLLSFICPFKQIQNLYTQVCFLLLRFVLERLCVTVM
The note with it: protein: recombinant; tags: N-terminal GST; dsDNA, one strand shown. The procedure, abridged: as §1

A further experiment addresses T4, ETV2 (Homo sapiens, UniProt O00321 1-342).
T4 sequence: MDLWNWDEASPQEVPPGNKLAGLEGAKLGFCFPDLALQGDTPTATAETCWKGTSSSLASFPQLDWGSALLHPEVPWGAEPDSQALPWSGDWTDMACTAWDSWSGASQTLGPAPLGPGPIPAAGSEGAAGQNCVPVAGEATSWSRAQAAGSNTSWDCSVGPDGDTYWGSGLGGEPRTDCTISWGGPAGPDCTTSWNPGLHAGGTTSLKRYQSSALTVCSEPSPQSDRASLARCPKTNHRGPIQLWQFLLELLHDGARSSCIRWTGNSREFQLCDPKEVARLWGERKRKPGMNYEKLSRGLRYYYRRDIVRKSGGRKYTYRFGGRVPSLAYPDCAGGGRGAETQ
Conditions: protein: recombinant; tags: N-terminal GST; dsDNA, one strand shown. In a few lines: as §1

Another experiment has as its target T5, ELF3 (Homo sapiens, UniProt P78545 1-371).
T5 sequence: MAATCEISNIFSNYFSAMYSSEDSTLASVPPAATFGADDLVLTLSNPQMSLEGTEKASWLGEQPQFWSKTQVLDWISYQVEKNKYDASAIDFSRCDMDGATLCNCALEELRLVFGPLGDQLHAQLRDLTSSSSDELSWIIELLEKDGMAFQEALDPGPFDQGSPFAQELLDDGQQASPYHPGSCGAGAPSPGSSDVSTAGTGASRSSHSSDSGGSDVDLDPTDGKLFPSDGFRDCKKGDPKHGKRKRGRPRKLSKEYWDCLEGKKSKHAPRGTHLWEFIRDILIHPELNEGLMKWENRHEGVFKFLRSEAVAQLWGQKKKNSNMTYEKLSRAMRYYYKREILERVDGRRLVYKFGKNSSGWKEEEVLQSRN
The note with it: protein: recombinant; tags: N-terminal GST; dsDNA, one strand shown. The procedure, abridged: as §1

The next experiment concerns the target CRX (Homo sapiens, UniProt O43186 1-299). The note with it: protein: recombinant; tags: N-terminal GST; dsDNA, one strand shown. The procedure, abridged: as §1
The target in the next experiment is ETV1 (Homo sapiens, UniProt P50549 1-477). Conditions: protein: recombinant; tags: N-terminal GST; dsDNA, one strand shown. In a few lines: as §1
Chain of ETV1 (P50549 whole entry): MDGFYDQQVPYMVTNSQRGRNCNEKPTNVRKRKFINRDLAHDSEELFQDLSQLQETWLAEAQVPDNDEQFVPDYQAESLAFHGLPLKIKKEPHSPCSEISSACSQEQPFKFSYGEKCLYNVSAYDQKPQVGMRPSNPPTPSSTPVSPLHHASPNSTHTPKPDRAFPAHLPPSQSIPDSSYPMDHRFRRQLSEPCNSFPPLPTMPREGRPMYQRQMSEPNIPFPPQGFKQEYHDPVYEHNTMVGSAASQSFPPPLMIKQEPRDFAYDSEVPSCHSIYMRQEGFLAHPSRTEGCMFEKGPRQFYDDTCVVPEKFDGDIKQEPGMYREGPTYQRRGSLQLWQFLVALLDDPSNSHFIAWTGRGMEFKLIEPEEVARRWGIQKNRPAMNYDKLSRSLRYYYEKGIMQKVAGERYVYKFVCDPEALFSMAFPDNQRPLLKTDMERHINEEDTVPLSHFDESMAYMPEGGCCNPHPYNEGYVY
A further experiment has as its target T6, ERF (Homo sapiens, UniProt P50548 1-548).
T6 sequence: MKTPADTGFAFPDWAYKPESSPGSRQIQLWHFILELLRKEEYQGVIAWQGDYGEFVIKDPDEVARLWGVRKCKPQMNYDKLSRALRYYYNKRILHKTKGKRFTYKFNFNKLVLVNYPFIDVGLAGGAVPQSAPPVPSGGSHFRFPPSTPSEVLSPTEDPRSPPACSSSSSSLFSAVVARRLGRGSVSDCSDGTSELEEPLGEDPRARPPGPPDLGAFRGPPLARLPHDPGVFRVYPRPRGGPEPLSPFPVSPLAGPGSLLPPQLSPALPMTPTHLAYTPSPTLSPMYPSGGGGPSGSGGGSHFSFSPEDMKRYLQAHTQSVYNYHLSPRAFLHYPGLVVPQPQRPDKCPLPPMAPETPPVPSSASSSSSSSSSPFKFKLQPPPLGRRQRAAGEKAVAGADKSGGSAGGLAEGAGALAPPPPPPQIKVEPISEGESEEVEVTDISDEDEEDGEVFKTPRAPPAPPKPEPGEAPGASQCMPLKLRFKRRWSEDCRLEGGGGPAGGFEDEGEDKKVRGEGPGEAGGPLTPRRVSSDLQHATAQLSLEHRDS
The note with it: protein: recombinant; tags: N-terminal GST; dsDNA, one strand shown. In a few lines:
as §1

Another experiment addresses T7, ETV3L (Homo sapiens, UniProt Q6ZN32 1-361).
T7 sequence: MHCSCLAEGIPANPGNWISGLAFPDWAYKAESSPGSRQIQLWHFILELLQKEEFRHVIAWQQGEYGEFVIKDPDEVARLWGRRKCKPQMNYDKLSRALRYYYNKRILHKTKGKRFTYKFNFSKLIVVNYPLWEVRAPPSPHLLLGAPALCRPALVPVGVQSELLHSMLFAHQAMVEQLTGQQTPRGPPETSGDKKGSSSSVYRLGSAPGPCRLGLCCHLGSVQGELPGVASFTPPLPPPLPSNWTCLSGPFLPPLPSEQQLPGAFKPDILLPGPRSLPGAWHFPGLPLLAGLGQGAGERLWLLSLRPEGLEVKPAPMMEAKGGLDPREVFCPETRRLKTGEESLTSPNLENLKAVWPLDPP
Conditions: protein: recombinant; tags: N-terminal GST; dsDNA, one strand shown. The procedure, abridged: as §1

For another experiment, the target named is T8, ETS2 (Homo sapiens, UniProt P15036 1-469).
T8 sequence: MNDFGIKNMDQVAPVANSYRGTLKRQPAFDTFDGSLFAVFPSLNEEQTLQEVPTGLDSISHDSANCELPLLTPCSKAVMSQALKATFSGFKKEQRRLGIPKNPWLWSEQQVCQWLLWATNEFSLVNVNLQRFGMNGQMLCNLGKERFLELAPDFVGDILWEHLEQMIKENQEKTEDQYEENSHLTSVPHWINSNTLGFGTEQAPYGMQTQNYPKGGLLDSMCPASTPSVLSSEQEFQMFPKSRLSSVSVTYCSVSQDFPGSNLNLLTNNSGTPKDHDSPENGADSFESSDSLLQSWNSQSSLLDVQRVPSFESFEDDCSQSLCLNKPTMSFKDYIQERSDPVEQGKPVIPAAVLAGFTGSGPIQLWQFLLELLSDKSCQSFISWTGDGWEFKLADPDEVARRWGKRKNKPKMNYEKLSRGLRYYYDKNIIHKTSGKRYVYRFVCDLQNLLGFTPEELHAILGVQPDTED
Conditions: protein: recombinant; tags: N-terminal GST; dsDNA, one strand shown. In a few lines:
as §1

The next experiment addresses T9, SPDEF (Homo sapiens, UniProt O95238 1-335).
T9 sequence: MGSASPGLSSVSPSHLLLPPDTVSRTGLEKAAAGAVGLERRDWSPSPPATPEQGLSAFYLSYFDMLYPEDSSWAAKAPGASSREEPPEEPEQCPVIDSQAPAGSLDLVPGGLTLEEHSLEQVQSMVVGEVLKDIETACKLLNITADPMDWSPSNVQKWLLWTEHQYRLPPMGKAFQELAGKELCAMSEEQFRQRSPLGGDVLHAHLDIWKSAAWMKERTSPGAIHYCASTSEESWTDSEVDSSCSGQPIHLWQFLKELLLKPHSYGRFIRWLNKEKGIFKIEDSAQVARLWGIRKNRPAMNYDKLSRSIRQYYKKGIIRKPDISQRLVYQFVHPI
The note with it: protein: recombinant; tags: N-terminal GST; dsDNA, one strand shown. In a few lines:
as §1

Another experiment deals with T10, ETV7 (Homo sapiens, UniProt Q9Y603 1-341).
T10 sequence: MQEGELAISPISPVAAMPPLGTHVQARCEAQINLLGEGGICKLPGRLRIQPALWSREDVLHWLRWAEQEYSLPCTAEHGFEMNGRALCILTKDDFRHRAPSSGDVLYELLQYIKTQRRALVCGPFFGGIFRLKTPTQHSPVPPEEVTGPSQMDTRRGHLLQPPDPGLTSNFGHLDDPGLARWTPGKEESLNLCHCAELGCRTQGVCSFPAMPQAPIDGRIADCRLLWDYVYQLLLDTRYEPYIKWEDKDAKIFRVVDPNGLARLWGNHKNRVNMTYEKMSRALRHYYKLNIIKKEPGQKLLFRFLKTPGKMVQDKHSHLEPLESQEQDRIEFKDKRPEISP
The note with it: protein: recombinant; tags: N-terminal GST; dsDNA, one strand shown. The procedure, abridged: as §1

A further experiment deals with T11, ELF5 (Homo sapiens, UniProt Q9UKW6-2 1-255).
T11 sequence: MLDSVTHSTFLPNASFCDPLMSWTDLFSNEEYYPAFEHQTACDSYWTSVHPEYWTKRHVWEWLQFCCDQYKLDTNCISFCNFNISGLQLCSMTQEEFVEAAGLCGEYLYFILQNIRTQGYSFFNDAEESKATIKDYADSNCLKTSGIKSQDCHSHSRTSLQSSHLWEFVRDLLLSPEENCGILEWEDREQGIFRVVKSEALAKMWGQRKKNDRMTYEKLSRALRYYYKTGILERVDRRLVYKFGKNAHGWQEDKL
The note with it: protein: recombinant; tags: N-terminal GST; dsDNA, one strand shown. In a few lines: as §1

The next experiment concerns the target T12, ETV3 (Homo sapiens, UniProt P41162-2 1-143).
T12 sequence: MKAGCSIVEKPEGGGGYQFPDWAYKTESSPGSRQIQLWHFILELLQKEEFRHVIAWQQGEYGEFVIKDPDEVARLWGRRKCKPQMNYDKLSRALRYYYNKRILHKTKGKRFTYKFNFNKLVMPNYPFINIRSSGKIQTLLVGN
The note with it: protein: recombinant; tags: N-terminal GST; dsDNA, one strand shown. In a few lines:
as §1

The next experiment has as its target ETV6 (Homo sapiens, UniProt P41212 1-452). The note with it: protein: recombinant; tags: N-terminal GST; dsDNA, one strand shown. In a few lines: as §1

Chain of ETV5 (P41161 whole entry): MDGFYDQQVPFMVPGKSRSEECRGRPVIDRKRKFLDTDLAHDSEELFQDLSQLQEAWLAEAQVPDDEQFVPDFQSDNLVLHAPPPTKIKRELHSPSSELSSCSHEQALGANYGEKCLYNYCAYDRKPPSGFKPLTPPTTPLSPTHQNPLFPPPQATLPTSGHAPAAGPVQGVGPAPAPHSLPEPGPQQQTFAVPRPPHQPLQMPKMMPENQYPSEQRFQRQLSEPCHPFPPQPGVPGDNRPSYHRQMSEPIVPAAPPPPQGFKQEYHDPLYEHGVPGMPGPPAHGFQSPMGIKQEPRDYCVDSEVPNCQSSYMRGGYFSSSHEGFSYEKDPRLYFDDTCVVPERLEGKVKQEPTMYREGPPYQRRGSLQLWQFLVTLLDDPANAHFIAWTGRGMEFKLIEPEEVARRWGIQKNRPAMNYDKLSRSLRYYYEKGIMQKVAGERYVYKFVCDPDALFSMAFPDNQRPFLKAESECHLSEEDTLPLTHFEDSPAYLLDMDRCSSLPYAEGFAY
Chain of ELF4 (Q99607 whole entry): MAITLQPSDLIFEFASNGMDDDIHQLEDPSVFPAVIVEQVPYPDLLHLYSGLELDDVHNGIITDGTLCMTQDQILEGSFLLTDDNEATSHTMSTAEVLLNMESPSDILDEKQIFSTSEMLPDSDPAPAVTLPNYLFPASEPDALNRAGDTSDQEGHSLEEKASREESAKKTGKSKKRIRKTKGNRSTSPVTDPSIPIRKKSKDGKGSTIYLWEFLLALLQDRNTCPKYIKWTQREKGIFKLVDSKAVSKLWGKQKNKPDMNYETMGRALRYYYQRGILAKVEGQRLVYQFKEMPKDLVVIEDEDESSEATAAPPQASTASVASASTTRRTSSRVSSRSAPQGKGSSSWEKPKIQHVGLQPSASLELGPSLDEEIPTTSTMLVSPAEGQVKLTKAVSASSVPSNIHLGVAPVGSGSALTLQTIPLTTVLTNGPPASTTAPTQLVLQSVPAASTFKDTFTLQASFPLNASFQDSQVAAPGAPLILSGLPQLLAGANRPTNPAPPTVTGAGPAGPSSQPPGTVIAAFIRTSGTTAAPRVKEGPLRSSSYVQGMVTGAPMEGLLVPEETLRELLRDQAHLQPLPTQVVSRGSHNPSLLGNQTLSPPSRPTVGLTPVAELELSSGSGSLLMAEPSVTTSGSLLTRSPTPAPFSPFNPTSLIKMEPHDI
Chain of HSF1 (Q00613 whole entry): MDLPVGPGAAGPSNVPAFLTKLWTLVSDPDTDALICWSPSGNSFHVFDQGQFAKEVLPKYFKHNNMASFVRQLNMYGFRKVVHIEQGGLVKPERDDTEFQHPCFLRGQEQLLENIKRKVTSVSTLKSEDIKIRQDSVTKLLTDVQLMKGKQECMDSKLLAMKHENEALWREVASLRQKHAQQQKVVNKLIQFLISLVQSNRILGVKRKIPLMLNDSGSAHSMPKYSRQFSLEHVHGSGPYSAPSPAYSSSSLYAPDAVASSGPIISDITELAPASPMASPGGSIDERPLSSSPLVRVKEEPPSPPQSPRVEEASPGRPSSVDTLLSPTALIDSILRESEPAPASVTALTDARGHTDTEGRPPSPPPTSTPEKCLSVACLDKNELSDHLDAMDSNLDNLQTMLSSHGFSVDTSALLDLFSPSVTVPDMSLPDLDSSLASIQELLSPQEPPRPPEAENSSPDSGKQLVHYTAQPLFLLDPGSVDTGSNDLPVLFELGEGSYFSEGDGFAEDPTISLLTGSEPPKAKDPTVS
Chain of ETV6 (P41212 whole entry): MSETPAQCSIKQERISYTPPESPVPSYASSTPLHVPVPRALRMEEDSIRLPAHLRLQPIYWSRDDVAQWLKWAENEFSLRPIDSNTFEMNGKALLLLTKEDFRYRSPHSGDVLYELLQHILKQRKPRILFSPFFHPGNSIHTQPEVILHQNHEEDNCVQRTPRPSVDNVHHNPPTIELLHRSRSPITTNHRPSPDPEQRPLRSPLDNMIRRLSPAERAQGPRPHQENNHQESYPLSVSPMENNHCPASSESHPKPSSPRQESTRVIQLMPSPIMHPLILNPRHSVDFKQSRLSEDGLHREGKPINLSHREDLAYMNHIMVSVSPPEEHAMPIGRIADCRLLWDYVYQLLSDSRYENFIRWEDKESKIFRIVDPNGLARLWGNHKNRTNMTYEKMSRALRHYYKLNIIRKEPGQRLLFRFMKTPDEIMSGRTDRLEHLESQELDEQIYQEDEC
Chain of CRX (O43186 whole entry): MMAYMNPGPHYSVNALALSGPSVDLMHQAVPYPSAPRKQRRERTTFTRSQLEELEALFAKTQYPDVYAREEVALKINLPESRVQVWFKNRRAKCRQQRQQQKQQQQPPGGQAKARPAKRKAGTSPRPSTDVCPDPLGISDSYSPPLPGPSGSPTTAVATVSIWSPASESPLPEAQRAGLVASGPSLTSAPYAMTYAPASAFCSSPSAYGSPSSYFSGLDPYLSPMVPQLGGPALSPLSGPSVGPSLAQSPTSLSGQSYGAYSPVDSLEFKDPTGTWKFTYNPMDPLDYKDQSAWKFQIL

On to TCTCGT, for which the binding signal was 1.21 fold enrichment (6-mer frequency, TF over GST control) with FEV; 1.1 fold enrichment (6-mer frequency, TF over GST control) with ETV5; 2.01 fold enrichment (6-mer frequency, TF over GST control) in the experiment with HSF1; 1.31 fold enrichment (6-mer frequency, TF over GST control) with SPIC; 1.24 fold enrichment (6-mer frequency, TF over GST control) in the experiment with ELF4; 1.3 fold enrichment (6-mer frequency, TF over GST control) with ELK4. The binding signal is 1.27 fold enrichment (6-mer frequency, TF over GST control) in the experiment with ETV2; 1.65 fold enrichment (6-mer frequency, TF over GST control) with ELF3; 1.35 fold enrichment (6-mer frequency, TF over GST control) with CRX; 1.27 fold enrichment (6-mer frequency, TF over GST control) with ETV1; 1.16 fold enrichment (6-mer frequency, TF over GST control) with ERF; 1.21 fold enrichment (6-mer frequency, TF over GST control) with ETV3L. For the same sequence, the binding signal with ETS2 is 1.34 fold enrichment (6-mer frequency, TF over GST control); with SPDEF, 1.15 fold enrichment (6-mer frequency, TF over GST control); with ETV7 it was 1.2 fold enrichment (6-mer frequency, TF over GST control); with ELF5, 1.24 fold enrichment (6-mer frequency, TF over GST control); with ETV3, 1.03 fold enrichment (6-mer frequency, TF over GST control); in the experiment with ETV6, 1.18 fold enrichment (6-mer frequency, TF over GST control).
